High-throughput results from PubChem.
Sampled rows, rich in hits. Any-hit rate of the full collection: about 9%.
HTT aggregate – qHTS Multiplex Assay to Identify Dual Action Probes in a Cell Model of Huntington: Aggregate Formation (GFP) | AID 1688, 2009 | 1.1% of 220,000 active | Potency, µM (top dose mostly 46.1 µM), for inactives: at the top dose activity change, negative = inhibition, usual class: inhibitors | PC12 HttQ103-GFP aggregates, Acumen cytometry, 40 h; also: % is scaled to controls: 0 for no effect and ±100 for the full control effect; nearly all actives have a fitted effect of over 60% in size
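Multiplexed with ATP-based cell death, this channel scores GFP aggregates in PC12 cells expressing inducible HTTex1-Q103-GFP. Induction used 100 nM tebufenozide; compounds were tested in concentration series.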
KinaseGlo FLuc – Counterscreen for Luciferase (Kinase-Glo TM) Inhibition; Potency, µM (highest dose often 38.3 µM), for the others: at the highest dose activity change, negative = inhibition, most hits filed as inhibitors; Luciferin 4-monooxygenase (Photuris pensylvanica), Q27757; Kinase-Glo luciferase, ATP luminescence, 8 min; 0.28% of 200,000 active; also: % is scaled to controls: 0 for no effect and ±100 for the full control effect; nearly all actives have a fitted effect of over 60% in size
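Compound is pinned into ATP-containing buffer (10 uM ATP, imidazole pH 7.2, 7 mM MgCl2). Kinase-Glo luciferase reagent is then added. Light output is recorded following an 8-min room-temperature incubation.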
HTT cytoprotect – qHTS Multiplex Assay to Identify Dual Action Probes in a Cell Model of Huntington: Cytoprotection (ATP). PC12 HTT-Q103 induced, cytoprotection, ATP luminescence, 40 h. Potency, µM (doses to about 56.4 µM), for inactives: cytoprotection (ATP increase), hits mostly activators. 0.14% of 230,000 active; also: % of control where 0% means no effect; nearly all actives have a fitted effect of over 45% in size
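Compounds added alongside 100 nM tebufenozide, which induces toxic Q103 huntingtin exon 1-GFP in stable PC12 cells; surviving cells quantified by luminescent ATP measurement. Medium: phenol red-free DMEM, 5% equine and 5% calf serum.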
Lamin A splicing – qHTS Assay for Modulators of Lamin A Splicing. Potency, µM (titrated, usually from 46.1 µM), for the others: at the highest dose ratio change, negative = inhibition, actives largely listed as inhibitors. 0.01% of 200,000 active. HeLa LMNA splicing GFP/RFP minigene ratio, 48 h; active = well fitted inhibition curve with a large enough effect in the signal ratio, with a control signal flat, not every such curve was filed as active; inconclusive = small, poorly fitted or top-dose-only effect, or effect the other way, or a change in a side signal; the % refers to the signal ratio; also: % is scaled to controls: 0 for no effect and ±100 for the full control effect
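S3 HeLa cells stably expressing lamin A-EGFP splicing minigene plus DsRed2, 600 cells/well, 48 h compound exposure at 37C. Laser-scanning cytometry; analysed as GFP (500-530 nm)/RFP (575-640 nm) total intensity ratio; 0.5% DMSO vehicle.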
ALDH1A1 block – qHTS Assay for Inhibitors of Aldehyde Dehydrogenase 1 (ALDH1A1); Aldehyde dehydrogenase 1A1 (Homo sapiens), P00352; Purified ALDH1A1, NADH fluorescence, propionaldehyde substrate; Potency, µM (doses to about 75.3 µM), inactives show at the highest dose activity, negative = inhibition, usual class: inhibitors; 7.3% of 220,000 active; AID 1030, 2008; active = well fitted inhibition curve with a large enough effect, not every such curve was filed as active; inconclusive = small, poorly fitted or top-dose-only effect, or another doubt; inactive = no such curve, though single readings can be large or run the other way;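 also: plate controls were no enzyme wells and a reference inhibitor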
HPGD inh – qHTS Assay for Inhibitors of HPGD (15-Hydroxyprostaglandin Dehydrogenase) | Potency, µM, for the others: at the top dose activity change, negative = inhibition, usual class: inhibitors | purified HPGD, NADH fluorescence kinetic, PGE2 substrate | 4.3% of 150,000 active | 15-hydroxyprostaglandin dehydrogenase [NAD(+)] (Homo sapiens), P15428 | AID 894, 2007; active = well fitted inhibition curve with a large enough effect, not every such curve was filed as active; inconclusive = small, poorly fitted or top-dose-only effect, or another doubt; inactive = no such curve, though single readings can be large or run the other way; also: % is scaled to controls: 0 for no effect and ±100 for the full control effect
Target sequence (P15428 whole entry, looked up): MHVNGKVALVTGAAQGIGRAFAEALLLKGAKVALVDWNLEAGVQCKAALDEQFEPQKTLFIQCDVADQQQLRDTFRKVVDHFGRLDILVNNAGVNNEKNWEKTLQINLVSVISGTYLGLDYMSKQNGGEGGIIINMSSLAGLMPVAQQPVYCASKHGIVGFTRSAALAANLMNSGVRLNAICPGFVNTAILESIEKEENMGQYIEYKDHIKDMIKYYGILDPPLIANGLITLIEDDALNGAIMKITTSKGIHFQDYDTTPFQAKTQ
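NADH formation kinetics: reaction with 30 uM PGE2 and 1 mM NAD+ (final), 20 nM enzyme, Tris-HCl pH 8 with Tween 20, after 15 min compound preincubation at room temperature. Fluorescence change, last versus first of five reads.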
An asterisk follows results filed as active; ? = inconclusive; / = not tested or not shown; [ ] = dose if it differs, or a comment. Unless noted, calls follow the shape of the dose curve; as a rule, active = well fitted curve in the direction sought with a large enough effect; inconclusive = small, poorly fitted or top-dose-only effect, or another doubt; inactive = no such curve, though single readings can be large; an effect the other way counts as inactive or inconclusive. Potency is read from the fitted curve at half-maximal effect.

SMILES	HTT aggregate	KinaseGlo FLuc	HTT cytoprotect	Lamin A splicing	ALDH1A1 block	HPGD inh
O=C(COC(=O)C(O)c1ccccc1)NC12CC3CC(CC(C3)C1)C2 (stereo not given)	4%	-3%	3%[10 µM]	4%	32µM*	-9%
Cc1cc(C(=O)NC(=S)Nc2cccc(NC(=O)C(C)C)c2)ccc1[N+](=O)[O-]	?	-10%	-22%[10 µM]	?	?	-15%
Cc1nn(C)c2c1c(-c1ccccc1)cc(=O)n2Cc1ccc(F)cc1Cl	/	/	/	-27%[46 µM]	/	/
O=C1OCC(c2ccccc2)=C1c1ccc(S(=O)(=O)N2CCOCC2)s1	21%	-10%	-3%	9%	20µM*	?
COc1ccc2c(c1)Cc1sc(NC(=O)c3cccnc3)nc1-2	18%	-4%	-32%	-16%[46 µM]	3.5µM*	/
CCCCC(=O)Nc1nc(C)c(-c2csc(Nc3cc(Cl)ccc3OC)n2)s1	25%	-4%	-43%	10%	10µM*	?
COC(=O)Cc1cc(=O)n2[nH]c(C)cc2n1	3%	-1%	15%	-13%	?	-29%
COc1ccc(Nc2ccc(C(=O)O)cc2[N+](=O)[O-])cc1	16%	-1%	7%[10 µM]	3%	-1%	-20%
COc1cccc(NCc2cc3c(C(C)(C)C)nn(-c4ccccc4)c3[nH]c2=O)c1	15%	-5%	-8%	-1%	13µM*	?
Cc1ccc(-n2c(C)cc(/C=N/Nc3ccc([N+](=O)[O-])cn3)c2C)cc1	10%	-6%	-13%	9%	10µM*	-5%
COc1ccc(C2CC(=O)c3cnc(Nc4cc(C)cc(C)c4)nc3C2)cc1 (stereo not given)	-10%	-5%	-37%	5%	?	?
C=CCNC(=O)c1cc(Cl)ccc1Cl	3%	-6%	14%	2%	0%	20µM*
COc1ccc(NS(=O)(=O)c2cccc3cccnc23)cc1	13µM*	0%	-20%[10 µM]	1%	-3%	-7%
CCSC1=C(C#N)C(c2cccc(O)c2)CC(=O)N1 (stereo not given)	-2%	0%	-16%	4%	-3%	-13%
O=C1N/C(=C/c2ccc(Br)cc2)C(O)=C1C=NCc1ccccc1	-15%	1%	/	?	5%	-5%
CC(=O)Nc1cc(Br)ccc1O	-9%[9.22 µM]	1%	-8%[10 µM]	/	3%	/
CN(C)c1ccc(C(=S)N2CCN(c3ccccc3)CC2)cc1	9%	-2%	-8%[0.074 µM]	?	13µM*	-9%
CC(=O)C1=C(C)N(c2ccccc2)C(=O)C1(NS(=O)(=O)c1ccc(N)cc1)C(F)(F)F (stereo not given)	?	-3%	/	-19%[46 µM]	5%	/
CCc1nnc(NC(=O)c2sc3nc4cc(C)ccc4cc3c2N)s1	6%	-4%	-8%	?	-1%	-10%
CN(Cc1cn(-c2ccccc2)nc1-c1ccc(F)cc1)C(=O)CCC(=O)O	21%	3%	39%[10 µM]	1%	-11%	-3%
Cc1ccccc1/C=N/n1c(-c2ccccn2)n[nH]c1=S	-14%[9.22 µM]	/	6%[10 µM]	/	/	/
O=C(NCc1ccccc1)c1cc2ccccc2o1	24%	1%	9%	1%[46 µM]	?	18µM*
COc1cc(NC(=S)NC(=O)c2ccc(C(C)(C)C)cc2)ccc1NC(=O)c1cccs1	-21%	1%	-22%[10 µM]	?	12µM*	-9%
O=S(=O)(c1cnc(Cl)c(Cl)c1)N1CCCc2ccccc21	0%	2%	-25%[10 µM]	-7%	3.2µM*	-13%
